In the supplement of paper PMC10849652:
About 8,800 targets were measured; listed, in parts, are those with a hit and a random draw of the rest. About 0.5% of all pairs of compound and target were hits. A number with no mark means an inactive call.

These targets were tested with C1=CC2=NC=CN=C2C=C1/C=C/3\C(=O)NC(=O)S3 (assay: log2 fold change, soluble protein after heating vs DMSO (PISA); higher = thermal stabilisation; K562 lysate, 10 uM; active = over 0.2 and 3.5 SD of the protein, either way, in both replicates (recomputed)).
Procedure, shortened: (§1)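 Pellets of K562 cells were dounce-homogenised in PBS pH 7.4 with 1 mM MgCl2, and the crude extract was held at 1 mg/mL protein for a 30 min treatment with 10 μM compound. Aliquots were heated for 3 min over 48°C-58°C and pooled before NP-40 was added to 0.5% at 4°C. The supernatant from 21,000xg for 90 min was quantified by TMTpro 16plex LC-MS/MS with channel sums equalised. Values are reported from duplicates as log-two fold change in thermal stability relative to solvent controls.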

UniProt Q8IYX8, sequence (Q8IYX8 whole entry, looked up): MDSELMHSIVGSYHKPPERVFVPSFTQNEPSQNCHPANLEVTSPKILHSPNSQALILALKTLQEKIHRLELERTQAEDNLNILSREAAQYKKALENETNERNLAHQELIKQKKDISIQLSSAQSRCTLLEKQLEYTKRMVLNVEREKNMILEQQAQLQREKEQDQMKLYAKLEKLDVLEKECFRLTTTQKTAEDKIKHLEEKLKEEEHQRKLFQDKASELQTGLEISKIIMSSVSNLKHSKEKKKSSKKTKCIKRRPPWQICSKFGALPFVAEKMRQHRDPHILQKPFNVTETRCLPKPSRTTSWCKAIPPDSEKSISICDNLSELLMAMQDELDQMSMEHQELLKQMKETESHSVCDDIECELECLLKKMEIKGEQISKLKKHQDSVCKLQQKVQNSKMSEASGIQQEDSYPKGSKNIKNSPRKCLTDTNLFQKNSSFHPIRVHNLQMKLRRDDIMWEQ
UniProt P25440, sequence (P25440 whole entry, looked up): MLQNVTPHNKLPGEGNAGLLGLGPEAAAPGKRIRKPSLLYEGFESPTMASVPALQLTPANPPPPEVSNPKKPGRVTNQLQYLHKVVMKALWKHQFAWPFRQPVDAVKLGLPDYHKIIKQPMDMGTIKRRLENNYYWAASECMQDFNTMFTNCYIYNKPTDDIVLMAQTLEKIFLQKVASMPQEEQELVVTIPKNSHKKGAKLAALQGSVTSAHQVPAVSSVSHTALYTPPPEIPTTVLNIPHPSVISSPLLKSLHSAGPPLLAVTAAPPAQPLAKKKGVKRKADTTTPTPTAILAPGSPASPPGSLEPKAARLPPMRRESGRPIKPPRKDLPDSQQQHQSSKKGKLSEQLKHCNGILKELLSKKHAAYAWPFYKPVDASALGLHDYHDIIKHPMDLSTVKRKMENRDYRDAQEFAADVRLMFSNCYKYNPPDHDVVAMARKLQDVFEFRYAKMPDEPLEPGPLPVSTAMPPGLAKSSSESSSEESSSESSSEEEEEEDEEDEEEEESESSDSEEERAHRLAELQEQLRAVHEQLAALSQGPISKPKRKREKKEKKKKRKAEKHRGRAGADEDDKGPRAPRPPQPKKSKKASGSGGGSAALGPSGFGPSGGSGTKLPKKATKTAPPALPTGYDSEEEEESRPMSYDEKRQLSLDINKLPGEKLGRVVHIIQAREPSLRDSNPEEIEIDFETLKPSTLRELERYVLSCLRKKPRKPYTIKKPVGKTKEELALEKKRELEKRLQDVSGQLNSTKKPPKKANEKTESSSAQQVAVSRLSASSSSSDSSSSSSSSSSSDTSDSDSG
UniProt Q6P4H8, sequence (Q6P4H8 whole entry, looked up): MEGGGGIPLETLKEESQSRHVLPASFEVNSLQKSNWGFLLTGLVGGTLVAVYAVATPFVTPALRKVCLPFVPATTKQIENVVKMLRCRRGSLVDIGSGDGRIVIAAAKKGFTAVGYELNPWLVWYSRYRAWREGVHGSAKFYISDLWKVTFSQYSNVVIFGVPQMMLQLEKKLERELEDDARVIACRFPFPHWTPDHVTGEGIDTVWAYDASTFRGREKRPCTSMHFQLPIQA
UniProt Q9BUK0, sequence (Q9BUK0 whole entry, looked up): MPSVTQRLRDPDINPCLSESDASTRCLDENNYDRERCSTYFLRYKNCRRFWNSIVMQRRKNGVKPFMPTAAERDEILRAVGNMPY
UniProt Q96LT7, sequence (Q96LT7 whole entry, looked up): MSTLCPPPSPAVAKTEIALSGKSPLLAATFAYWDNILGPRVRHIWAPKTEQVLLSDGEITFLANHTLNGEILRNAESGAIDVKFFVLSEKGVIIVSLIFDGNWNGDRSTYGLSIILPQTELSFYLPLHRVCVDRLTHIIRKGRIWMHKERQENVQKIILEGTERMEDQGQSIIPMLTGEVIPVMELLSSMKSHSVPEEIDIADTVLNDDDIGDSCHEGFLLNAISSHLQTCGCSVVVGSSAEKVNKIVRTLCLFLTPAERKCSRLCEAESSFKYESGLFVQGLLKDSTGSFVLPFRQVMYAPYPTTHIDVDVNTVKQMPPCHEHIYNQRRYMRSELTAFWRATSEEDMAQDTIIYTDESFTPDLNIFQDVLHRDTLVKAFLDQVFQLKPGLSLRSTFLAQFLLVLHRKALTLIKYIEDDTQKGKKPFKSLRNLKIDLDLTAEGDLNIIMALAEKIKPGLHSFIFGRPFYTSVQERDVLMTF
UniProt Q6ZU80, sequence (Q6ZU80 whole entry, looked up): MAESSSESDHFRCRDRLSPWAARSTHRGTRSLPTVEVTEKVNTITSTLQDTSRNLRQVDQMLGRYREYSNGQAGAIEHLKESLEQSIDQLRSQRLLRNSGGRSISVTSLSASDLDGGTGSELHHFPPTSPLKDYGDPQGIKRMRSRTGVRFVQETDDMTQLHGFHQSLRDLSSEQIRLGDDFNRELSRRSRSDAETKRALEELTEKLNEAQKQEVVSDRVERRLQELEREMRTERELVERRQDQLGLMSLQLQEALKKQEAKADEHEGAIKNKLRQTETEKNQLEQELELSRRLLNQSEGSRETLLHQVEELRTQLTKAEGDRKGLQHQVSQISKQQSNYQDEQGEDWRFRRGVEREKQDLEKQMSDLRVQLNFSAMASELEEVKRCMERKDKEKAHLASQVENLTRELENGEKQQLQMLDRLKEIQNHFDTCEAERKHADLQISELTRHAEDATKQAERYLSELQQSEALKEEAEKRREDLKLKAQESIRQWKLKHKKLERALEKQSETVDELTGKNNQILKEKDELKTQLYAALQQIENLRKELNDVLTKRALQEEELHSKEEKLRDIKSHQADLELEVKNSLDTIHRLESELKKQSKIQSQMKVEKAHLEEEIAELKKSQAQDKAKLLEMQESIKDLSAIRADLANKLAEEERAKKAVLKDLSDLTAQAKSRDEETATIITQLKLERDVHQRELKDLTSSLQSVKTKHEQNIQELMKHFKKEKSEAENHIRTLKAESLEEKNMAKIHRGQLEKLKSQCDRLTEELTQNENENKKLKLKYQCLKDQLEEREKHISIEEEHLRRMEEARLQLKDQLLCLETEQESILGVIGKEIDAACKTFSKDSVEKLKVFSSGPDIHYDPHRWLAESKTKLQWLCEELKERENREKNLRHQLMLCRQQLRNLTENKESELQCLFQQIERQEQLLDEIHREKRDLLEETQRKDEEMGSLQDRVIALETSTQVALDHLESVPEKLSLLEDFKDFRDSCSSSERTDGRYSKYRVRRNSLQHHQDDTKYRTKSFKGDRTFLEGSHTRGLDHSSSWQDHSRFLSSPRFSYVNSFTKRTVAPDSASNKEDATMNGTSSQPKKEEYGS
UniProt Q7Z7K6, sequence (Q7Z7K6 whole entry, looked up): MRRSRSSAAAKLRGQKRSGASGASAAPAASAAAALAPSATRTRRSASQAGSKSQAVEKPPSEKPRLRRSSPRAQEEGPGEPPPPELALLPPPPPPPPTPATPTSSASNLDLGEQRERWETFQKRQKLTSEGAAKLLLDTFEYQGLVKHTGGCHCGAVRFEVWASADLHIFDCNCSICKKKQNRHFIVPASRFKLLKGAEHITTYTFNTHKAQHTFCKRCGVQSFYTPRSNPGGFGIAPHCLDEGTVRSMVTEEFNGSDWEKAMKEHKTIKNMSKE
UniProt Q6ZRI6, sequence (Q6ZRI6 whole entry, looked up): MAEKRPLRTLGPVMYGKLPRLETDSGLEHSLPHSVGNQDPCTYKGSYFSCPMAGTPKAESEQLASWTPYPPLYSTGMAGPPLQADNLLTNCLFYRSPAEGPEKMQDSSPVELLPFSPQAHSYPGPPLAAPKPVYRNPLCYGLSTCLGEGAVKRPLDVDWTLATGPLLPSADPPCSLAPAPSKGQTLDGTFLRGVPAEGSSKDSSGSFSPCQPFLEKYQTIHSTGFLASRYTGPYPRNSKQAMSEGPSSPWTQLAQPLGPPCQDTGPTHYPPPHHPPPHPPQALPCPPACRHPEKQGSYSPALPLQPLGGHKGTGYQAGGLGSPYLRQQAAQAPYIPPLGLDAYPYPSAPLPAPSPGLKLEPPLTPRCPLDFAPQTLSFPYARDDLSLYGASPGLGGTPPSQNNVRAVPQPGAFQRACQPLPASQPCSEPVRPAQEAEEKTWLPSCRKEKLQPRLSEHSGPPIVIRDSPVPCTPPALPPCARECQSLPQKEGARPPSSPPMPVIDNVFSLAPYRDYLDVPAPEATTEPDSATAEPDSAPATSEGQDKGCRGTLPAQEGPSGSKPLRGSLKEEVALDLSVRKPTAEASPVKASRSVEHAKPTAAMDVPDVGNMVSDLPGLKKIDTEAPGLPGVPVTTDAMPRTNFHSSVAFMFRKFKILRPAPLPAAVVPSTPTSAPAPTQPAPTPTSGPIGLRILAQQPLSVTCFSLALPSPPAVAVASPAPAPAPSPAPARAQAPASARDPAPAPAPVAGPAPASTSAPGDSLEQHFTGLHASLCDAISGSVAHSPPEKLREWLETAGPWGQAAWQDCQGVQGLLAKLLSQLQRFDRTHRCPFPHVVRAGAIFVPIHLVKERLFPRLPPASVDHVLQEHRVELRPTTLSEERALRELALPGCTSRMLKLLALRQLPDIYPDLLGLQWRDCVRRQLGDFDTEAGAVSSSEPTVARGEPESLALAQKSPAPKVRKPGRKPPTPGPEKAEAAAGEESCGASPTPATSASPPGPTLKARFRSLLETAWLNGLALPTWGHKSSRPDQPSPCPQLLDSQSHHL
UniProt P55210, sequence (P55210 whole entry, looked up): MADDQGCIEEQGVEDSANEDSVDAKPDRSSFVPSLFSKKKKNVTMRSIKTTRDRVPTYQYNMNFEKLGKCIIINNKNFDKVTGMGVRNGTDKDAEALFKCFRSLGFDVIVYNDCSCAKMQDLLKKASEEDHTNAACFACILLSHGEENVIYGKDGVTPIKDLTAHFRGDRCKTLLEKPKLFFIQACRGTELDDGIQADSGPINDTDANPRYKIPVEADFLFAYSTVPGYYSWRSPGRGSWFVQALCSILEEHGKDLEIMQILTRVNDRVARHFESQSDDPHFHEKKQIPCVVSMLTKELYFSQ
UniProt Q12983, sequence (Q12983 whole entry, looked up): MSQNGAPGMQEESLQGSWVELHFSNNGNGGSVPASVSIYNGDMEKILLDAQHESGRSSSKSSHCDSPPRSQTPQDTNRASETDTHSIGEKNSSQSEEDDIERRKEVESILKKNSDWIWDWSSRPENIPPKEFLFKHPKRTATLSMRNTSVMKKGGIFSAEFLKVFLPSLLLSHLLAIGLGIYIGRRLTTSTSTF

| Target | log2 fold change |
| --- | --- |
| CDK2 (UniProt P24941) | -0.003 |
| CARHSP1 (UniProt H3BNU9) | -0.215 |
| ATG4D (UniProt Q86TL0) | 0.072 |
| CASP7 isoform 3 (UniProt P55210) | -0.086 |
| BRD2 isoform 2 (UniProt P25440) | 0 |
| CAPNS1 (UniProt U3KPR7) | -0.105 |
| C15orf39 (UniProt Q6ZRI6) | -0.031 |
| ATE1 (UniProt O95260) | 0.005 |
| CCND3 (UniProt P30281) | -0.03 |
| CEP128 (UniProt Q6ZU80) | -0.234 |
| C3AR1 (UniProt Q16581) | 0.145 |
| CHCHD7 isoform 4 (UniProt Q9BUK0) | 0.014 |
| C9orf72 (UniProt Q96LT7) | -0.01 |
| C6orf120 (UniProt Q7Z4R8) | 0.008 |
| C8orf88 (UniProt P0DMB2) | 0.028 |
| BICRA (UniProt Q9NZM4) | 0.12 |
| CDK11A (UniProt Q9UQ88) | -0.037 |
| CENPV (UniProt Q7Z7K6) | -0.093 |
| BUD13 (UniProt Q9BRD0) | 0.054 |
| CASC1 (UniProt Q6TDU7) | 1.74 (active) |
| ATPSCKMT (UniProt Q6P4H8) | 0 |
| BNIP3 (UniProt Q12983) | -0.013 |
| CEP57L1 (UniProt Q8IYX8) | -0.021 |
| CCDC130 (UniProt P13994) | 0.032 |
| CEP295 isoform 3 (UniProt Q9C0D2) | 0.051 |
| B3GALT6 (UniProt Q96L58) | 0.022 |

The targets below were run with C1=CC=C(C=C1)C2=NC(=C(N2)C3=CC=NC=C3)C4=CC(=C(C=C4)Cl)O in the same assay as above.
Procedure, shortened: as §1

| Target | log2 fold change |
| --- | --- |
| CDK2 (UniProt P24941) | 0.008 |
| ATG4D (UniProt Q86TL0) | 0.049 |
| CASP7 isoform 3 (UniProt P55210) | 0.019 |
| BRD2 isoform 2 (UniProt P25440) | 0.109 |
| C15orf39 (UniProt Q6ZRI6) | 0.052 |
| CHD9 (UniProt Q3L8U1) | 0.043 |
| CCND3 (UniProt P30281) | 0.106 |
| CEP128 (UniProt Q6ZU80) | 0.236 |
| CHCHD7 isoform 4 (UniProt Q9BUK0) | 0.046 |
| C9orf72 (UniProt Q96LT7) | -0.041 |
| C8orf88 (UniProt P0DMB2) | -0.003 |
| CAPNS1 (UniProt K7ES78) | -0.048 |
| BICRA (UniProt Q9NZM4) | 0.065 |
| CHD4, A0A2R8Y521 | 0.259 |
| CDK11A (UniProt Q9UQ88) | 0.027 |
| CENPV (UniProt Q7Z7K6) | -0.193 |
| CDC25A (UniProt P30304) | 0 |
| BUD13 (UniProt Q9BRD0) | 0.054 |
| CASC1 (UniProt Q6TDU7) | -0.03 |
| ATPSCKMT (UniProt Q6P4H8) | 0.075 |
| BNIP3 (UniProt Q12983) | 0.028 |
| CEP57L1 (UniProt Q8IYX8) | -0.041 |
| CCDC130 (UniProt P13994) | -0.224 |
| CEP295 isoform 3 (UniProt Q9C0D2) | -0.092 |
| CDC14A isoform 2 (UniProt Q9UNH5) | 0.082 |
| B3GALT6 (UniProt Q96L58) | -0.028 |

These targets were tested with C1=CC=C2C(=C1)C3=NNC4=CC=CC(=C43)C2=O in the same assay as above.
Procedure, shortened: as §1

| Target | log2 fold change |
| --- | --- |
| CDK2 (UniProt P24941) | 0.237 |
| BAHCC1 (UniProt Q9P281) | -0.009 |
| BRD2 isoform 2 (UniProt P25440) | -0.014 |
| CHD9 (UniProt Q3L8U1) | -0.059 |
| CEP128 (UniProt Q6ZU80) | -0.102 |
| CHCHD7 isoform 4 (UniProt Q9BUK0) | -0.012 |
| CAPNS1 (UniProt K7ES78) | 0.047 |
| CENPV (UniProt Q7Z7K6) | 0.015 |
| CAD (UniProt H7BZB3) | -0.034 |
| BRAF, A0A2R8Y8E0 | 0.119 |
| CDKL5 (UniProt O76039) | 0.339 |
| CANX (UniProt D6RHJ3) | -0.022 |

The targets below were run with C1CCN(C1)C(=O)NC2=CC=CC(=C2)NC3=NC=C(C(=N3)NCCC4=CN=CN4)Br in the same assay as above.
Procedure, shortened: as §1

| Target | log2 fold change |
| --- | --- |
| CDK2 (UniProt P24941) | 0.135 |
| BAHCC1 (UniProt Q9P281) | -0.101 |
| ATG4D (UniProt Q86TL0) | 0.047 |
| CASP7 isoform 3 (UniProt P55210) | -0.013 |
| BRD2 isoform 2 (UniProt P25440) | -0.134 |
| C15orf39 (UniProt Q6ZRI6) | 0.019 |
| CCND3 (UniProt P30281) | -0.228 |
| CEP128 (UniProt Q6ZU80) | -0.138 |
| CHCHD7 isoform 4 (UniProt Q9BUK0) | 0.006 |
| C9orf72 (UniProt Q96LT7) | 0.056 |
| CHD4, A0A2R8Y521 | -0.033 |
| CENPV (UniProt Q7Z7K6) | -0.037 |
| BUD13 (UniProt Q9BRD0) | -0.046 |
| CAD (UniProt H7BZB3) | -0.035 |
| BRAF, A0A2R8Y8E0 | 0.067 |
| ATPSCKMT (UniProt Q6P4H8) | -0.074 |
| BNIP3 (UniProt Q12983) | 0.031 |
| CEP57L1 (UniProt Q8IYX8) | -0.013 |
| CDKL5 (UniProt O76039) | 0.423 |
| CCDC130 (UniProt P13994) | -0.152 |
| CEP295 isoform 3 (UniProt Q9C0D2) | 0.015 |
